FMDV inh: blocks foot and mouth disease virus. AID 1159524. FMDV antiviral cell-based qHTS. 410,000 tested, 1.2% active. Potency, µM (highest dose often 57.9 µM), for the others: top-dose activity change, negative = inhibition, hits mostly inhibitors; calls by dose curve; tested in HEK293T cells; further: read-out not given here; nearly all actives have a fitted effect of over 45% in size
RE007 growth inh: less growth of the S. pombe RE007 Vpr strain; 360,000 tested, 0.21% active; Potency, µM (titrated, usually from 92.2 µM), inactives show top-dose activity change, negative = less growth, hits mostly inhibitors; S. pombe RE007 Vpr strain, BacTiter-Glo ATP luminescence, 24 h; active means well fitted falling curve with a large enough effect; inconclusive means small, poorly fitted or top-dose-only effect; inactive means no such curve, though single readings can be large or run the other way; further: nearly all actives have a fitted effect of over 50% in size
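Fission yeast strain RE007, carrying one chromosomally integrated HIV-1 vpr copy, was seeded at OD 0.01 in PMG+AL medium with 23 nL pinned compound. After 24 h at 30 °C and 99% humidity, viability was read by BacTiter-Glo luminescence.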
HCV inh: inhibitors of hepatitis C virus infection; Huh7.5.1 HCVcc-Cre infection, luciferase reporter, 44 h; Potency, µM (series often up to 41.8 µM), for the others: top-dose activity change, negative = inhibition, hits mostly inhibitors; 340,000 tested, 3.4% active
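Infectious HCV cell culture screen: compound-treated cells (1,000/well, pre-plated 4 h) are infected with HCVcc-Cre at roughly 0.5 moi and grown 44 h. Infection is quantified by luciferase signal after 15 min substrate incubation at room temperature.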
Sm TGR inh: inhibitors of Schistosoma mansoni thioredoxin glutathione reductase; Q962Y6; purified TGR, DTNB reduction, TNB absorbance 405 nm; Potency, µM (highest dose often 114 µM), inactives show at the top dose activity change, negative = inhibition, most hits filed as inhibitors; 360,000 tested, 3% active; further: nearly all actives have a fitted effect of over 60% in size
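Kinetic colorimetric format: TGR-catalysed, NADPH-driven DTNB reduction monitored via TNB absorbance. Enzyme dispensed at 20 nM; compound exposure 15 min at room temperature before reaction start.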
Marburg entry inh: blocks Marburg virus binding to or entry into cells; 300,000 tested, 1.8% active; Potency, µM (titrated, usually from 37.8 µM), without a hit: top-dose activity change, negative = inhibition, usual class: inhibitors; Marburg virus pseudotyped entry inhibition, cell reporter; calls by dose curve; tested in HEK293 cells
Lassa entry inh: Lassa virus entry inhibition | Potency, µM (highest dose often 37.9 µM), for the others: top-dose activity change, negative = inhibition, most hits filed as inhibitors | 300,000 tested, 1.2% active | Lassa virus pseudotype entry inhibition, cell reporter | AID 540256; calls by dose curve; tested in HEK293 cells; further: nearly all actives have a fitted effect of over 50% in size
The depositor's hits bear a star; ? = inconclusive; · = no result shown; [ ] = another dose, or the depositor's remark. Compounds with a hit are over-represented: about 7.2% of the library has one in this group of screens. Unless noted, the call rests on the fitted dose curve; in most records, active means well fitted curve in the direction sought with a large enough effect; inconclusive means small, poorly fitted or top-dose-only effect, or another doubt; inactive means no such curve, though single readings can be large; an effect the other way counts as inactive or inconclusive. On the % scale 0 is the no-effect control and ±100 the full control effect; potency means the concentration at half of the fitted maximal effect.

SMILES | FMDV inh | RE007 growth inh | HCV inh | Sm TGR inh | Marburg entry inh | Lassa entry inh
COCCCNC(=O)CCc1nnc(Cc2ccc(-c3ccccc3)cc2)o1 | -4% | 19% | 11% | -12% | 15%[46.1 µM] | 3%[46.1 µM]
COc1ccc(C(c2oc(CO)cc(=O)c2O)c2oc(CO)cc(=O)c2O)cc1 | -1% | 3% | 4% | 35µM* | -1%[46.1 µM] | 9%[46.1 µM]
CCCCCCOc1ccc(/C(C)=N/NC2=NCCN2)cc1[N+](=O)[O-] | -11% | -18% | 32µM* | · | · | ·
N[C@H](Cc1cnc[nH]1)C(=O)O | -15% | · | · | · | · | ·
CCn1nc(NC(=O)c2ccncc2)c2cc3ccc(C)cc3nc21 | -3% | -3% | ? | 6% | ? | -12%
COc1cccc(-c2csc3ncnc(Sc4nnnn4C)c23)c1 | 20µM* | · | · | · | · | ·
O=[N+]([O-])c1ccc(NC(c2ccccc2)c2ccc3cccnc3c2O)cc1 (stereo unspecified) | 9% | -15% | ? | · | 1.4µM* | ?
C[C@H](NC(=O)OCc1ccccc1)C(=O)OCN1C(=O)c2ccccc2C1=O | · | · | · | · | -6% | ·
COc1cc(C(=O)OCC(=O)Nc2ccc(SC(F)F)cc2)cc(OC)c1OC | 35µM* | · | ? | -2% | ? | 0%
Cc1cc(/C=C2\C(=O)NC(=O)N(c3ccc(F)cc3)C2=O)c(C)n1-c1cccc(C(=O)O)c1 | 6% | 3% | -5% | ? | 18%[46.1 µM] | -9%[46.1 µM]
C=CCN1C(=O)NC(=O)/C(=C/c2ccoc2)C1=O | 0% | 0% | -3% | 0% | ? | 7%
CN(C)c1ccc(NC2=C(Cl)C(=O)c3ccccc3C2=O)cc1 | ? | ? | 10µM* | 8.9µM* | ? | ?
COc1cccc(-c2csc(NC3OC(=O)c4c3ccc(OC)c4OC)n2)c1 (stereo unspecified) | 9% | -6% | -27% | 40µM* | 5%[46.1 µM] | ?
O=C1NC(=O)/C(=C\c2ccc(Sc3ccc(Cl)cc3)o2)N1 | -22% | -20% | 3% | 50µM* | ? | 0%
Cc1cccc(N2C(=O)CC(Sc3ncn[nH]3)C2=O)c1 (stereo unspecified) | -1% | ? | 15% | 7.1µM* | -16%[46.1 µM] | 2%[46.1 µM]
O=C(COc1ccccc1F)N1CCCc2ccccc21 | 22% | 0% | 13% | 0% | 2% | 16%
Cc1nc2ccc(Cl)cc2[nH]1 | -16% | -8% | 11% | · | · | ·
CC(NC(=O)c1cc(F)ccc1F)c1nnc2n1CCN(Cc1cccs1)CC2 (stereo unspecified) | 1% | · | · | · | · | ·
O=C(NCCCN1CCCCC1)c1cc(Sc2ccc(Cl)cc2)nc2ccccc12 | -17% | · | · | -12% | · | 19%[46.1 µM]
Cc1ccc(NC(=O)CN2CCN(C3CCCCC3)C(=O)C2=O)cc1 | -1% | · | · | -8% | · | -7%[46.1 µM]
CCOc1ccc(NC(=O)CN(C)C(=O)c2cc(-c3ccco3)nc3ccccc23)cc1OCC | -23% | -12% | ? | · | ? | -27%
Cc1oc(-c2ccc(Cl)cc2)nc1CN1CCCC(C(=O)N2CCN(C(=O)c3ccco3)CC2)C1 (stereo unspecified) | 14µM* | -11% | 2µM* | ? | -10% | ·
COc1cccc(CNC(=O)CCc2cn(Cc3ccccc3Cl)c3ccccc23)c1 | 1% | · | · | -3% | · | -3%[46.1 µM]
COc1ccc(Nc2ncnc3sccc23)cc1OC | 25% | -21% | -9% | -4% | 11%[46.1 µM] | 19%[46.1 µM]
COc1cccc(-c2sc3ccc(OC)cc3c2C#CC(C)(C)O)c1 | -33% | -11% | 7.1µM* | ? | · | ·
SMILES | FMDV inh | RE007 growth inh | HCV inh | Sm TGR inh | Marburg entry inh | Lassa entry inh
Cc1ccccc1N1C(=O)C2ON(c3ccccc3)C(c3ccco3)C2C1=O (stereo unspecified) | -9% | 8% | 15% | 50µM* | · | ·
NC(=O)C1CCN(CCS(=O)(=O)c2ccc(Cl)cc2)CC1 | -26% | -6% | 1% | 45µM* | · | ·
Cc1cccc(CNc2ccnc(-c3ccccc3Cl)n2)c1 | -4% | · | · | · | · | ·
COc1ccc(-c2nc3cc(NC(=O)COc4ccc(F)cc4)ccc3o2)cc1 | 11% | · | · | 6% | ? | 25%[46.1 µM]
CCN1/C(=C\C=C(C(C)=O)C(C)=O)Sc2ccccc21 | -5% | -24% | -21% | -3% | -2%[46.1 µM] | -20%[46.1 µM]
CCn1cnc2cc(NCc3nc4ccccc4n3C)ccc21 | · | -19% | 7% | -14% | ? | ?
COc1ccc(C(=O)Nc2nc(-c3ccccc3)c(C(C)=O)s2)c(OC)c1 | 29% | -17% | 13µM* | · | ? | ·
Cc1c(C(=O)N2CCC(C)CC2)c(S(=O)(=O)Nc2ccc(OC(F)(F)F)cc2)c(C)n1C | 6% | · | · | -2% | · | -23%[46.1 µM]
COc1ccc(CCNC(=O)CC(c2ccccc2)c2cc(C)ccc2O)cc1OC (stereo unspecified) | 18µM* | 3% | 10µM* | -8% | · | ·
CCOC(=O)CSc1n[nH]c(=S)s1 | -12% | 8% | 1% | ? | 19%[46.1 µM] | 15%[46.1 µM]
C=CCn1c(O)c(C(C)=Nc2ccc3c(c2)CCC3)c(=O)[nH]c1=O | -28% | 12% | 13% | 12% | 14%[14.2 µM] | -28%
CCSc1ncc(Cl)c(C(=O)Nc2sc3c(c2C(=O)NCc2cccnc2)CCCC3)n1 | · | 11% | 10µM* | 1% | -2% | -23%
O=C(O)c1ccc(S(=O)(=O)N[C@@H](Cc2ccc(O)cc2)C(=O)O)cc1 | · | · | · | 45µM* | · | ·
CC(=O)N1CCC(=NNc2nc3ccccc3[nH]2)CC1 | 14% | 6% | 13% | 0% | ? | 0%[46.1 µM]
O=C(/C=C/c1ccco1)OCc1nnc(-c2ccccc2)o1 | 17% | -12% | 6% | 14µM* | · | ·
Cc1cc(C(F)F)nn1CC(=O)NC1CCCC1 | -6% | -13% | -4% | 6% | 13% | -1%
CCc1c(C)n([O-])c2c([n+]1=O)CCC2 | -11% | 1% | 17% | 3% | -9% | ?
Cc1cccc(-c2nnc(SCC(=O)NC3CCCCC3)o2)c1 | 10% | · | · | 2% | 1%[46.1 µM] | -2%[46.1 µM]
CCOC(=O)c1ccc2c(c1)nc(C1CCN(S(=O)(=O)c3cccs3)CC1)n2CC | · | 1% | 6.3µM* | -2% | ? | ?
COc1cc(NC(=O)Cn2c(=O)n(CC(=O)NCCc3ccc(OC)c(OC)c3)c(=O)c3sccc32)cc(OC)c1 | -18% | · | · | 2% | -20%[46.1 µM] | 2%[46.1 µM]
Cc1ccccc1OCCn1cc(C(=S)N2CCN(C)CC2)c2ccccc21 | -9% | -11% | ? | 5% | · | ·
COc1ccc(-c2c(C#Cc3ccsc3)c3cc(-c4cccc5[nH]ccc45)ccc3n2C)cc1 | -5% | 11% | ? | -18% | · | ·

Source: PubChem (National Center for Advancing Translational Sciences (NCATS))
